Measurements taken from the supplement of paper PMC3334620.
Whole data set: some 33,000 sequences, median “E-score (-0.5 to 0.5)” near -0.032, cut for the highest 2% near 0.36. This excerpt belongs to a sample that is enriched for the highest values.

Biological target: T1, Sko1 (UniProt Q02100)
T1 sequence: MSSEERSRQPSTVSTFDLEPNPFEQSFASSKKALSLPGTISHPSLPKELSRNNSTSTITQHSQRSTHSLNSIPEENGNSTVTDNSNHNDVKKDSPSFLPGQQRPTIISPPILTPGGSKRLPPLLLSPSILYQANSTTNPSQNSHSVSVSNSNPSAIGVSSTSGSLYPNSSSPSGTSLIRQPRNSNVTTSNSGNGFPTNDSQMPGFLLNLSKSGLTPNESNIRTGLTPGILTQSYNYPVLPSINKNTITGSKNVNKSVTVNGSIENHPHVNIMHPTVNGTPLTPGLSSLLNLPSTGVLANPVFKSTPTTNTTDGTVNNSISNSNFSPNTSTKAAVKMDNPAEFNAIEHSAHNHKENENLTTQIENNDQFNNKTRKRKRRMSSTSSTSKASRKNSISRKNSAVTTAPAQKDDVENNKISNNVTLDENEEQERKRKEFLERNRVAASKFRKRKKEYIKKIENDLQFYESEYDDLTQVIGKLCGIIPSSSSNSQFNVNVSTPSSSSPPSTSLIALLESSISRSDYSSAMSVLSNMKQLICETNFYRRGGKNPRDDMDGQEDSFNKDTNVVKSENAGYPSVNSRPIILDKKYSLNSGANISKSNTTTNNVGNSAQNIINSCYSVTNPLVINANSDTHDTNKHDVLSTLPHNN
Assay: PBM E-score (8-mer binding enrichment) (E-score (-0.5 to 0.5)); higher = stronger / more preferred TF binding
Details: protein concentration: 200 nM; construct: GST-full length
Outline: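 Yeast transcription factors, full-length or as DNA-binding domains, were expressed with a GST tag using PURExpress in vitro transcription/translation. At about 100-200 nM they were applied to universal all-10-mer Agilent arrays, double-stranded by primer extension on fresh or once-stripped slides. Fluorescent anti-GST detected bound protein, and masliner normalised the scans. E-scores for ungapped eight-base words, pooled with reverse complements, came from the Universal PBM Analysis Suite.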

| Sequence | PBM E-score |
| --- | --- |
| GGACCTCA | -0.0759 |
| ACGCCAAA | 0.0451 |
| AATCTGCC | -0.0515 |
| ATGCCAAA | -0.0114 |
| GGTCTGGA | -0.25 |
| AAGTACAT | 0.237 |
| GGCGTTAA | -0.0249 |
| CGTCACAG | 0.438 |
| CCGACTGA | -0.162 |
| AGTAAGGC | -0.0198 |
| ACTGCAAC | -0.0632 |
| GTAACGTA | 0.421 |
| ACGTAAAT | 0.463 |
| ACATTACT | 0.0825 |
| AATACGGC | 0.0384 |
| CATTACGC | 0.409 |
| AACGTAGA | 0.357 |
| CATTGCAG | 0.0387 |
| ACCACGAA | 0.131 |
| GCGTATAA | 0.271 |
| GTAATGAC | 0.399 |
| ACAATACG | 0.386 |
| ATCAAGTA | 0.0281 |
| CGTTATGA | 0.267 |
| GACGTATC | 0.422 |

| Sequence | PBM E-score |
| --- | --- |
| GGAAATAC | 0.148 |
| GGGACGTA | 0.319 |
| CAGGTATG | -0.00478 |
| AAACGTTT | 0.275 |
| ACGCCATG | 0.368 |
| AGGATGTG | -0.206 |
| CGTAATGC | 0.454 |
| ACCTGGCT | -0.232 |
| ACACGTTG | 0.188 |
| AAAATGAT | 0.246 |
| GGACGTGA | 0.181 |
| GAAAAAAC | 0.201 |
| AACGTCTG | 0.239 |
| GGGACATA | -0.139 |
| AAAGGCCA | -0.118 |
| GGAACTAA | -0.0195 |
| AAACAAGG | -0.131 |
| GTATTGCA | 0.0688 |
| CAAGAGCA | -0.0878 |
| CGACGTCA | 0.486 |
| AAGTAGAT | -0.00622 |
| CCTGTTCA | -0.203 |
| AAGTAGGC | -0.0531 |
| CCCACGCC | -0.127 |
| ACCGTAGT | -0.122 |

| Sequence | PBM E-score |
| --- | --- |
| ATGTCGTG | 0.239 |
| CGCGTGTA | 0.227 |
| CGTCAACA | 0.323 |
| AACGTACG | 0.398 |
| TTCATAAA | 0.0982 |
| TCGTGTAA | 0.116 |
| AGTCCCTG | -0.259 |
| CGCGTCAA | 0.34 |
| CACACATA | 0.0532 |
| AGCTCAAT | 0.016 |
| GGCTTGTA | -0.158 |
| TACGTAGA | 0.452 |
| CCTTTTAC | -0.0204 |
| ATGTACAT | 0.32 |
| ACGTGTAG | 0.367 |
| AAAACGTG | 0.304 |
| ACTGGTTA | 0.0712 |
| CGTAACAC | 0.374 |
| CATTGTTA | 0.108 |
| CAGAACTC | -0.0896 |
| CCGACGGA | -0.237 |
| AGAGCGAT | -0.16 |
| TGTCACAA | 0.133 |
| ACGTGCCA | 0.396 |
| CCATGACC | -0.0889 |

| Sequence | PBM E-score |
| --- | --- |
| ACTCCACG | 0.0133 |
| GTCAACCA | 0.0809 |
| ACGTCTTA | 0.408 |
| GGACGTCC | -0.151 |
| CCCATCGC | -0.232 |
| GAGCGAGA | -0.0193 |
| AGTACGGA | -0.0994 |
| CAATGACG | 0.486 |
| CCGTCATA | 0.368 |
| CTACGCGA | 0.167 |
| AACATACG | 0.387 |
| GCGTCATA | 0.481 |
| CTGACGCA | 0.403 |
| CTCGCGTA | 0.212 |
| GAGAACCA | -0.127 |
| ACGTGTGC | 0.388 |
| GGATTCTA | -0.0972 |
| GAAGTTGC | -0.0684 |
| CATCTTAC | 0.228 |
| CGTCATGC | 0.469 |
| AACACGAG | 0.033 |
| ATACGAAT | 0.286 |
| GGTGGCAA | -0.169 |
| ACGTTACG | 0.428 |
| TCTCGTCA | 0.365 |

| Sequence | PBM E-score |
| --- | --- |
| AGTGACCA | -0.178 |
| ACAACGTG | 0.218 |
| ACGACGAG | 0.00694 |
| CTTGGGTC | -0.348 |
| CCTCGTCC | -0.209 |
| ATACATCA | 0.382 |
| CCACGTCG | 0.168 |
| ACGCCACC | 0.0629 |
| CGATTACA | 0.106 |
| ATTACGAA | 0.453 |
| ATGGACAC | 0.0118 |
| CGACGTAA | 0.472 |
| GTACGTGA | 0.416 |
| AGTATTTA | 0.164 |
| ATTTAGTG | 0.0842 |
| GCACGTCA | 0.477 |
| GACGCACA | 0.36 |
| AAAGGTGA | -0.09 |
| AAACGTTG | 0.112 |
| TGACGAAA | 0.463 |
| ATGACATC | 0.44 |
| CTCCTTGA | -0.159 |
| ACGCCCAG | -0.0834 |
| ACGTGAAG | 0.326 |
| CCGCTGTC | -0.153 |

| Sequence | PBM E-score |
| --- | --- |
| ACCGTTCC | -0.0907 |
| AAGCTACG | 0.251 |
| ATCAGTCA | 0.119 |
| AGTCGGAA | -0.0901 |
| ACGTCTTG | 0.39 |
| TACGTGGA | 0.424 |
| AACTCCTT | -0.0253 |
| CCGTTTAA | -0.0451 |
| TACGCGCA | 0.209 |
| AGGCGTCA | 0.256 |
| CGGACGTA | 0.353 |
| CTACGTCC | 0.298 |
| CAGGTAAC | -0.118 |
| CCGCGTCC | -0.00078 |
| GCTCGACA | -0.181 |
| GAACTCTA | -0.0173 |
| AGACGGAA | -0.136 |
| ACCTACGT | 0.444 |
| CGTAGACA | 0.264 |
| ACGTGGTG | 0.376 |
| CCGTCGTC | -0.0549 |
| ATAATAGC | 0.0417 |
| GTGATCAA | 0.189 |
| CCTAACGC | 0.0788 |
| ACTAGGGC | -0.211 |

| Sequence | PBM E-score |
| --- | --- |
| ACGCACGA | 0.295 |
| CCGTATGC | -0.0726 |
| GCCTCAGA | -0.148 |
| CCACGCCC | -0.165 |
| AAGCGGGT | -0.268 |
| ACATGGTA | 0.00395 |
| AATTACAT | 0.375 |
| CTCCGTAC | -0.153 |
| CCCGGTAA | -0.206 |
| GCTCGTCA | 0.351 |
| AATTACCA | 0.151 |
| GAGTAGCA | 0.0153 |
| AAGTTCTC | -0.203 |
| AAGTACGA | 0.201 |
| CCACGTTA | 0.289 |
| ACGGAAAT | 0.226 |
| AAACGTAG | 0.393 |
| TAGTATCA | 0.187 |
| GTGCGTAA | 0.418 |
| AGTAATAC | 0.0785 |
| ATTCACTG | 0.0188 |
| ACCACGGG | -0.243 |
